# TDP43 rescue: qHTS of TDP-43 Inhibitors. TDP-43 expressing yeast growth rescue, BacTiter-Glo, 24 h. Potency, µM (highest dose often 46.1 µM), actives largely listed as activators. 410,000 tested, 1.8% active. AID 652104, 2013; further: nearly all actives have a fitted effect of over 50% in size
#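 Galactose-induced TDP-43 yeast, OD600=0.02, compound pinned; 24 hr, 30 deg C; BacTiter-Glo luminescence for growth. Inhibitors of TDP-43 toxicity read as activators.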
# aSyn rescue: qHTS of alpha-syn Inhibitors; Yeast expressing alpha-synuclein, growth rescue, BacTiter-Glo, 24 h; Potency, µM (top dose mostly 46.1 µM), usual class: activators; 370,000 tested, 0.14% active; further: nearly all actives have a fitted effect of over 65% in size
#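 Readout is rescue of growth in alpha-synuclein-expressing yeast, so inhibitors of toxicity appear as activators. Growth after 24 hr at 30 deg C in galactose medium is quantified by luminescence.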
# Abeta rescue: qHTS for compounds that reverse cellular toxicity of Amyloid beta (A-beta) peptide in yeast: Primary Screen; yeast expressing A-beta42, growth rescue, OD600, 48 h; response scale: 0% DMSO, 100% iron-clioquinol control; 410,000 tested, 0.063% active; Potency, µM (top dose mostly 46.1 µM), usual class: activators; further: nearly all actives have a fitted effect of over 55% in size
#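 Yeast A-beta toxicity model in growth medium with pinned compounds, 48 h at 30 C; growth read as absorbance at 600 nm. Normalized to FeCl3/clioquinol equimolar mix (positive) and DMSO (negative).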
# Mito fusion act: qHTS Assay for Small Molecule Inhibitors of Mitochondrial Division or Activators of Mitochondrial Fusion. S. cerevisiae fusion-defective mutant growth rescue, CellTiterGlo 48 h. Potency, µM (doses to about 46.1 µM), usual class: activators. 320,000 tested, 0.23% active. AID 485298, 2010; further: nearly all actives have a fitted effect of over 45% in size
#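 Compounds are tested for their ability to restore growth of mitochondrial fusion-defective yeast strains at non-permissive 37C in YPEG medium over 48 hours. Viability is quantified by luciferase luminescence.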
# FUS suppressor: qHTS for Suppressors of FUS Proteinopathy: Primary screen using FUS-linked yeast assay. Potency, µM (titrated, usually from 76.6 µM), hits mostly activators. 390,000 tested, 0.24% active. S. cerevisiae FUS-expressing, growth rescue, OD600, 24 h; further: nearly all actives have a fitted effect of over 55% in size
#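 Restored growth of FUS-toxic S. cerevisiae, read as 600 nm absorbance after 24 h at 30C in galactose medium (starting OD 0.005). Controls CP55940 and DMSO.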
# ERG Ets-DNA blk: qHTS for Small Molecule Inhibitors of the ERG Ets/DNA interaction. fluorescence polarization, His-ERG Ets domain / labelled DNA. Potency, µM (highest dose often 76.9 µM), usual class: inhibitors. 370,000 tested, 0.028% active. Transcriptional regulator ERG (Homo sapiens), P11308; active means well fitted inhibition curve with a large enough effect in the polarisation, with a control signal flat; inconclusive means small, poorly fitted or top-dose-only effect, or effect the other way, or a change in a side signal; inactive means no such curve, though single readings can be large or run the other way; the % refers to the polarisation;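 further: polarization taken with two DNA probes labelled with fluorescein and Texas red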
# Target sequence (P11308 whole entry, looked up, the tested form may be a part): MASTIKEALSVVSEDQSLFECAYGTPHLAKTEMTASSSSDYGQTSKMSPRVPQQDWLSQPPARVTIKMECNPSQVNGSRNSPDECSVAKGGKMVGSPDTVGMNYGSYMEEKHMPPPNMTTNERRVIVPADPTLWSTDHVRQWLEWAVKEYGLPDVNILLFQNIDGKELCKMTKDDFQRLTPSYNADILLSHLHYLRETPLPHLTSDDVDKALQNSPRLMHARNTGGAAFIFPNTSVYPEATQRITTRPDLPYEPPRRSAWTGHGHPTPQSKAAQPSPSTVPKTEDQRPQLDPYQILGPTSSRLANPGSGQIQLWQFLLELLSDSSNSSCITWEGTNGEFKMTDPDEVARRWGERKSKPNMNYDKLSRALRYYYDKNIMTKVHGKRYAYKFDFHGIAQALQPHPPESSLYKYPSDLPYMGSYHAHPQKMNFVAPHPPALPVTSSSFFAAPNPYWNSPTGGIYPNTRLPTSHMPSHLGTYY
#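 His-tagged ERG Ets domain (1 uM in the protein solution; 300mM KCl, 50mM Tris-HCl, 1mM EDTA, 1mM DTT, pH 7.5) received compound, then a probe mix of 5 nM fluorescein-DNA and 100nM Texas-615-DNA. Fluorescence polarization was read for both dyes.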
# Hits are given with their value; – = inactive; ? = inconclusive; · = no result given; [ ] = dose if it differs, or a comment. Sampled rows, rich in hits. Any-hit rate of the full collection: about 2.2%. Unless noted, the call rests on the fitted dose curve; in most records, active means well fitted curve in the direction sought with a large enough effect; inconclusive means small, poorly fitted or top-dose-only effect, or another doubt; inactive means no such curve, though single readings can be large; an effect the other way counts as inactive or inconclusive.
SMILES,TDP43 rescue,aSyn rescue,Abeta rescue,Mito fusion act,FUS suppressor,ERG Ets-DNA blk
CCc1cc2c(cc3c(=O)n(CC(=O)NCc4cc(Br)ccc4OC)ncn32)s1,–,·,–,·,–,–
COc1ccc(S(=O)(=O)Nc2ccc3c(c2)C(=O)N([C@H](C)CO)C[C@H](C)[C@@H](CN(C)S(=O)(=O)c2ccccc2)O3)cc1,–,–,–,·,?,–
Cc1ccc(CNC(=O)O[C@H]2CC[C@@]34CCCN3C(=O)CCC[C@H]4C2)cc1,·,·,·,·,–,·
Cc1csc2nc(COc3ccc(NC(=O)COc4ccccc4F)cc3)cc(=O)n12,–,·,–,·,–,–
CCOC(=O)C1(NC(=O)C2(NC(=O)CN3C(=O)c4ccccc4C3=O)CCCC2)CCCC1,–,–,–,·,–,–
CCc1cc2c(N3CCN(c4ccccc4)CC3)ncnc2s1,12.6µM,–,–,–,–,–
CCCn1c(C)cc(C(=O)COc2ncnc3sccc23)c1C,–,–,–,–,?,–
CSc1ncc(Cl)c(C(=O)Nc2c(C(=O)c3ccc(Cl)cc3)oc3ccccc23)n1,–,·,–,·,–,–
O=C(c1ccc2ccccc2c1)N1CCN(S(=O)(=O)/C=C/c2ccccc2)CC1,?,–,–,–,–,–
O=C(Oc1ccc(=O)n(-c2ccccc2)n1)c1ccc(F)cc1,22.4µM,–,–,–,–,–
Cc1ccc(F)cc1NS(=O)(=O)c1ccc(Cl)s1,35.5µM,–[1.84 µM],–,–,–,–
C#CCn1c(S(=O)(=O)Cc2ccc(OC)cc2)nc(-c2ccccc2)c1-c1ccccc1,–,–,–,–,25.1µM,–
CCOC(=O)N1CCN(c2nc(-c3ccc(F)cc3)cs2)CC1,20µM,–,–,–,–,–
COc1cccc(CNC(=O)c2cc(C3CC3)nc3c2cnn3C(C)C)c1,18µM,–[1.84 µM],–,–,?,–
N#CCC[C@@H]1CC[C@]2(CCCN(Cc3ccc(Cl)cc3)C2)O1,·,·,·,·,–,·
O=C(N/N=C/c1cc2c3c(c1O)CCCN3CCC2)c1ccccc1O,–,22µM,–,?,–,?
COc1ccc(NC(=O)CCc2c(C)nc3c(-c4ccc(F)cc4)c(C)nn3c2C)c(OC)c1,–,·,–,·,–,–
COc1ccc(CCCc2nnc(SCC(=O)Nc3cccc(F)c3C)o2)cc1,?,·,–,·,–,–
CC(=O)Nc1ccc(Nc2nc(Nc3ccc(Cl)cc3)nc(N3CCOCC3)n2)cc1,·,–,·,·,·,·
O=C(Cc1ccccc1)n1nc(-c2ccco2)nc1SCc1ccccc1,11µM,–,–,–,–,–
COc1ccccc1N1CCN(C(=O)COc2ccc(Cl)cc2Br)CC1,14.1µM,28.2µM,–,–,–,–
O=C1CC(=Nc2ccccc2)NN1c1ccccc1,15.8µM,–,?,–,12.6µM,–
COc1ccccc1NC(=O)CSc1nnc(-c2cccc(Cl)c2)o1,17.8µM,·,–,·,–,–
Cc1ccc(CNc2nc(-c3ccco3)nn2S(C)(=O)=O)cc1,?,·,?,·,–,–
COc1ccc(CCC(=O)NCc2ccc3c(c2)CCN3C(=O)c2cccc(C)c2)cc1,25µM,·,–,·,?,–
Cc1cc(C)nc(Nc2ccc(F)cc2)n1,25.1µM,–,–,–,–,–

# From PubChem BioAssay
